# Data from PubChem BioAssay (NCATS).
# A number with no mark means an inactive call. Records with an inconclusive call do not appear. Entries that show only a call come without a potency. Active and inactive are the calls of the source. Calls come from the whole dose curve; as a rule, active = well fitted curve in the direction sought with a large enough effect; inconclusive = small, poorly fitted or top-dose-only effect, or another doubt; inactive = no such curve, though single readings can be large; an effect the other way counts as inactive or inconclusive.
# What was measured:
# [1] = Viability counterscreen for antagonist of constitutive androstane receptor (CAR) against the NCATS DSHEA and TCM libraries (AID 1794837); conditions: CAR reporter cell line viability counterscreen, qHTS; series mostly up to 40 µM;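 note: compound exposure lasted 24 h before viability reading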
# Procedure, shortened: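 Cell viability, CellTiter-Fluor, Ex/Em 405/540 nm, 1 h at 37C. HepG2-CYP2B6-hCAR, 2,500 cells/well; cpds + CITCO 48 uM final (antagonist mode), 24 h, 37C/5% CO2.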
# [2] = Viability counterscreen for agonist of constitutive androstane receptor (CAR) against the NCATS DSHEA and TCM libraries (AID 1794838); conditions: HepG2 cell viability counterscreen, CAR agonist assay, co-treated with 0.75 µM CAR antagonist; series mostly up to 40 µM
# Procedure, shortened: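 Viability by CellTiter-Fluor fluorescence, 405/540 nm, after 1 h at 37C. HepG2-CYP2B6-hCAR cells were exposed 24 h to test substances in presence of 0.75 uM PK11195 (final).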
# [3] = target: Nuclear receptor subfamily 1 group I member 3 (Homo sapiens) (UniProt Q14994); assay: Primary qHTS for agonist of constitutive androstane receptor (CAR) against the NCATS DSHEA and TCM libraries (AID 1794839); conditions: CAR agonist reporter cells, qHTS luminescence, CAR antagonist co-added at 0.75 µM; series mostly up to 40 µM; note: potency is the fitted concentration of half-maximal effect
# Chain of Nuclear receptor subfamily 1 group I member 3 (Homo sapiens) (Q14994 whole entry, looked up): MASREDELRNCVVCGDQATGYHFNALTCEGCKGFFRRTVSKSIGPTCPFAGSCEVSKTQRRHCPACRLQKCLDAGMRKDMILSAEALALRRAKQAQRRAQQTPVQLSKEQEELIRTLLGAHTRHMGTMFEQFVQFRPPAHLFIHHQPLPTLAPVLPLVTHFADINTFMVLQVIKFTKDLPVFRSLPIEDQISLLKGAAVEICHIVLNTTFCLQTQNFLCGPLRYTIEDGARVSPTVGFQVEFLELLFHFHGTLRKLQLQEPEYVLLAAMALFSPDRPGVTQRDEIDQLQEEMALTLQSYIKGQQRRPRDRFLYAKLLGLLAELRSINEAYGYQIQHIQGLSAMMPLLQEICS
# Procedure, shortened: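 Luminescence from ONE-Glo luciferase was the agonist read-out in HepG2-CYP2B6-hCAR cells exposed 24 h to test substances. Wells also held the CAR antagonist PK11195 at 0.75 µM final. Viability was by CellTiter-Fluor fluorescence.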
# [4] = HepG2 viability counterscreen (readout 2: ATP content) against the NCATS DSHEA and TCM libraries (AID 1794840); conditions: ATP content luminescence; series mostly up to 27.3 µM
# Procedure, shortened: (§1)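 1,000 HepG2 cells/well, 4 h attach; compounds ~24 h, 37C/5% CO2. Readout 1: GF-AFC 25 uM final, 30 min, fluorescence 380/510 nm. Readout 2: CellTiter-Glo, 30 min RT, luminescence.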
# [5] = HepG2 viability counterscreen (readout 1: protease activity) against the NCATS DSHEA and TCM libraries (AID 1794841); conditions: qHTS concentration series; series mostly up to 27.3 µM;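 note: cells exposed to compounds for about 24 h before the protease read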
# Procedure, shortened: as §1
# [6] = target: Cytochrome P450 3A4 (Homo sapiens) (UniProt P08684); assay: qHTS for inhibitors of CYP3A4 against the NCATS DSHEA and TCM libraries (AID 1919971); conditions: recombinant CYP3A4 enzyme activity, luminescence qHTS; series mostly up to 34.1 µM; note: potency is the fitted concentration of half-maximal effect
# Chain of Cytochrome P450 3A4 (Homo sapiens) (P08684 whole entry, looked up, canonical isoform): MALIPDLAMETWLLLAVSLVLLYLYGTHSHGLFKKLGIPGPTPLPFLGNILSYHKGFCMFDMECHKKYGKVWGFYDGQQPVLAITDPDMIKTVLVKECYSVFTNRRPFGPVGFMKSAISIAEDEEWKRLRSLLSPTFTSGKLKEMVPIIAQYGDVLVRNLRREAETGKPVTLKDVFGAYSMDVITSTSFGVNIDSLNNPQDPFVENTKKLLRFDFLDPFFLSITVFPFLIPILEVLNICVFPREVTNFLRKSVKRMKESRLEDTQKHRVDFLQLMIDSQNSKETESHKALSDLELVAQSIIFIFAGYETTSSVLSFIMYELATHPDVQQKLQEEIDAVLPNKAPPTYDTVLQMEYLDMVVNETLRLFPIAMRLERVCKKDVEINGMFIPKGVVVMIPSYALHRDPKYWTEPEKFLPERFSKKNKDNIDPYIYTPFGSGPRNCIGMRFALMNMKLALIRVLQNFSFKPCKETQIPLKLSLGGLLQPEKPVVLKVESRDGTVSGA
# Procedure, shortened: (§2)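 Each CYP isoform and its pro-luciferin substrate, at isoform-specific final concentrations, were preincubated 15 min at RT with substances. NADPH regeneration solution (1x) started a 30-45 min reaction, and P450-Glo luminescence was read.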
# [7] = target: Cytochrome P450 2D6 (Homo sapiens) (UniProt P10635); assay: qHTS for inhibitors of CYP2D6 against the NCATS DSHEA and TCM libraries (AID 1919972); conditions: CYP2D6 enzymatic inhibition, luminescence qHTS; series mostly up to 34.1 µM
# Chain of Cytochrome P450 2D6 (Homo sapiens) (P10635 whole entry, looked up): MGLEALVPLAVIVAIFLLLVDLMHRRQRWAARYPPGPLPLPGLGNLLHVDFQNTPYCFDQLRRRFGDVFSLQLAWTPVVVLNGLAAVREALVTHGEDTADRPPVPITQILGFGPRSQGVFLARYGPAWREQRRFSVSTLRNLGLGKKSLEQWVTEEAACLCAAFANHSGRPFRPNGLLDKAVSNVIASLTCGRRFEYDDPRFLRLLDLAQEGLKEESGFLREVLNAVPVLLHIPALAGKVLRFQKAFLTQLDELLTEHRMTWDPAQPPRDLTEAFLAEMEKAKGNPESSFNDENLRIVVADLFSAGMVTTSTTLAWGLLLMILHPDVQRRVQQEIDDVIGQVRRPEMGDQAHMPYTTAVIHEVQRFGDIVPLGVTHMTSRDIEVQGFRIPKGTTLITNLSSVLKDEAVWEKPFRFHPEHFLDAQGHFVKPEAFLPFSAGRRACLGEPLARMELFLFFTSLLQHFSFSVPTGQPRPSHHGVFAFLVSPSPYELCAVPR
# Procedure, shortened: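 CYP2D6 enzyme with pro-luciferin substrate in manufacturer buffer (typically 100 mM KPO4), preincubated 15 min RT with substances (most at 19.5 nM upward); NADPH regeneration system (1x) started 30–45 min RT reaction; P450-Glo luminescence read after 30 min; quinidine as intraplate control.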
# [8] = target: Cytochrome P450 2C19 (Homo sapiens) (UniProt P33261); assay: qHTS for inhibitors of CYP2C19 against the NCATS DSHEA and TCM libraries (AID 1919974); conditions: CYP2C19 enzyme inhibition, luminescence qHTS; series mostly up to 34.1 µM;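 note: luminescence from luciferin released by CYP2C19 oxidation of a pro-luciferin substrate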; note: potency is the fitted concentration of half-maximal effect
# Chain of Cytochrome P450 2C19 (Homo sapiens) (P33261 whole entry, looked up): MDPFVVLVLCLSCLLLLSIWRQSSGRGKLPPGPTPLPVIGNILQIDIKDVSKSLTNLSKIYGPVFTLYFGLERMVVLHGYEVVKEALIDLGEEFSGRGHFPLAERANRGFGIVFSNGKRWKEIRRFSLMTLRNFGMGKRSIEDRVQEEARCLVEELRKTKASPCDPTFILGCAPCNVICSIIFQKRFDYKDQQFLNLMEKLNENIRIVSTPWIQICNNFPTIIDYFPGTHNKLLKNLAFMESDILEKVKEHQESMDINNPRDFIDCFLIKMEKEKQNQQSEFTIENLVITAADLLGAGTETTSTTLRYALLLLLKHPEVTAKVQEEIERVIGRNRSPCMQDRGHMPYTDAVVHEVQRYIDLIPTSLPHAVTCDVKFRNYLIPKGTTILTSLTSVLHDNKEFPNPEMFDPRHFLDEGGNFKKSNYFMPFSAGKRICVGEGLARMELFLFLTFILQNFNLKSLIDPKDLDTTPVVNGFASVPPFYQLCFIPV
# Procedure, shortened: as §2
# [9] = KB-3-1 P-gp reporter qHTS against the NCATS DSHEA and TCM libraries (AID 1919975); conditions: KB-3-1 parental cells, CellTiter-Glo luminescence viability, 72 h; series mostly up to 26.1 µM
# Procedure, shortened: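 CellTiter-Glo luminescence viability readout; KB-3-1 parental cells, 500/well, attached ~4 h, then compound for ~72 h, 37C, 5% CO2. Bortezomib intraplate control.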
# [10] = Dual reporter qHTS for agonist of Pregnane X Receptor (hPXR) against the NCATS DSHEA and TCM libraries: Fluorescence readout (AID 1920058); conditions: PXR dual reporter cells; series mostly up to 40 µM
# Procedure, shortened: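 Viability readout (CellTiter-Fluor, 405/540 nm, 1 h) from agonist-mode PXR dual reporter in hPXR-Luc HepG2 cells. Substances ~24 h, 37 °C, 5% CO2; rifampicin reference, tetraoctyl ammonium bromide cytotoxic control.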
# [11] = target: Nuclear receptor subfamily 1 group I member 2 (Homo sapiens) (UniProt O75469); assay: Dual reporter qHTS for agonist of Pregnane X Receptor (hPXR) against the NCATS DSHEA and TCM libraries: Luminescence readout (AID 1920059); conditions: hPXR dual reporter cells, luciferase luminescence agonist; series mostly up to 40 µM; note: potency is the fitted concentration of half-maximal effect
# Chain of Nuclear receptor subfamily 1 group I member 2 (Homo sapiens) (O75469 whole entry, looked up): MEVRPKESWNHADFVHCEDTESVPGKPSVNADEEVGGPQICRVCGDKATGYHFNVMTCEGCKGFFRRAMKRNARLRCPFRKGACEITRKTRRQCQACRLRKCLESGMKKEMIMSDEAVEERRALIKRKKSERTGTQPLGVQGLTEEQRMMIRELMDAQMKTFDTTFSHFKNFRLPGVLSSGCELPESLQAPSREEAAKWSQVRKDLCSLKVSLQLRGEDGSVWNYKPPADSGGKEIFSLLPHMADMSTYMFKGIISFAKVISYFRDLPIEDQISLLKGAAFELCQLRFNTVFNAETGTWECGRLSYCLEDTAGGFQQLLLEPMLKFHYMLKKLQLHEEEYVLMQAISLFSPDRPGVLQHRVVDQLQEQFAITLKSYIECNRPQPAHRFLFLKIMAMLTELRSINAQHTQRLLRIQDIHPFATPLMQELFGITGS
# Procedure, shortened: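 hPXR-LucHepG2 cells in phenol red-free DMEM with 5% charcoal-stripped FBS, 2000 cells/well, attached 5 h, then exposed 24 h at 37C to compounds; rifampicin as positive agonist control (2.8 nM–92 uM). Luciferase luminescence read.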
# [12] = target: Nuclear receptor subfamily 1 group I member 2 (Homo sapiens) (UniProt O75469); assay: Dual reporter qHTS for antagonist of Pregnane X Receptor (hPXR) against the NCATS DSHEA and TCM libraries: Luminescence Readout (AID 1920060); conditions: hPXR dual reporter cells, luciferase luminescence, antagonist mode; series mostly up to 40 µM;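 note: HepG2 cells carrying hPXR luciferase reporter stimulated with rifampicin at 2 µM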
# Procedure, shortened: (§3)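 Antagonist mode: rifampicin 2 uM final co-added with compounds to hPXR-LucHepG2 cells for 24 h at 37C. Viability by CellTiter-Fluor, Ex/Em 405/540 nm, 1 h; reporter by ONE-Glo luminescence.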
# [13] = Dual reporter qHTS for antagonist of Pregnane X Receptor (hPXR) against the NCATS DSHEA and TCM libraries: Fluorescence Readout (AID 1920061); conditions: PXR dual reporter cells, antagonist mode; series mostly up to 40 µM
# Procedure, shortened: as §3
# [14] = qHTS Counterscreen for compound interference against the NCATS DSHEA and TCM libraries (AID 1919978); conditions: firefly luciferase detection reagent interference, luminescence;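 note: compounds preincubated with 1 µM D-luciferin or buffer before detection reagent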
# Procedure, shortened: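 Luminescence counterscreen for detection-kit interference: compounds at 19.5 nM–39.8 uM final, 15 min RT with 1 uM D-luciferin or buffer only; detection reagent added, 30 min RT, then read.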
Compound,outcome [1],outcome [2],Potency [3],outcome [4],outcome [5],Potency [6],Potency [7],Potency [8],outcome [9],outcome [10],Potency [11],outcome [12],outcome [13],max response [14] [%]
COc1ccc(C(=O)O)cc1,inactive,inactive,inactive,inactive,inactive,inactive,inactive,inactive,inactive,inactive,inactive,inactive,inactive,–
C=C1CC[C@H](O)C/C1=C\C=C1/CCC[C@]2(C)[C@@H]([C@H](C)CC[C@H](C)C(C)C)CC[C@@H]12,inactive,inactive,inactive,inactive,inactive,15.8 µM (active),inactive,22.4 µM (active),inactive,inactive,28.2 µM (active),inactive,inactive,–
Cc1ccc(C(C)C)cc1,inactive,inactive,inactive,inactive,inactive,inactive,inactive,inactive,inactive,inactive,inactive,inactive,inactive,-0.622
COc1ccc(-c2coc3cc(O[C@@H]4O[C@H](CO)[C@@H](O)[C@H](O)[C@H]4O)ccc3c2=O)cc1,inactive,inactive,11.2 µM (active),inactive,inactive,inactive,inactive,inactive,inactive,inactive,inactive,inactive,inactive,–
C[C@@H]1OC(O[C@H]2[C@H](O)[C@@H](O)[C@H](OC[C@H]3O[C@@H](OC(=O)[C@]45CCC(C)(C)C[C@@H]4C4=CCC6[C@@]7(C)CC[C@H](OC8OC[C@H](O)[C@H](O)[C@H]8OC8O[C@@H](C)[C@H](O)[C@@H](O)[C@H]8O)[C@@](C)(CO)C7CC[C@@]6(C)[C@]4(C)CC5)[C@H](O)[C@@H](O)[C@@H]3O)O[C@@H]2CO)[C@H](O)[C@H](O)[C@H]1O (stereo partly specified),inactive,inactive,inactive,inactive,inactive,inactive,–,inactive,inactive,inactive,inactive,inactive,inactive,-2.4
C=CC(C)(CCC=C(C)C)OC(C)=O (stereo unspecified),inactive,inactive,inactive,inactive,inactive,inactive,inactive,inactive,inactive,inactive,inactive,inactive,inactive,-0.984
C=C1CC/C=C(/C)CC[C@@H]2[C@@H]1CC2(C)C,inactive,inactive,7.08 µM (active),inactive,inactive,–,inactive,3.55 µM (active),inactive,inactive,inactive,inactive,inactive,1.11
CC(C)c1ccc(C=O)cc1,inactive,inactive,inactive,inactive,inactive,inactive,inactive,inactive,inactive,inactive,inactive,inactive,inactive,–
O=c1cc(-c2ccc(O)cc2)oc2cc(O[C@@H]3O[C@H](CO)[C@@H](O)[C@H](O)[C@H]3O[C@@H]3OC[C@](O)(CO)[C@H]3O)cc(O)c12,inactive,inactive,inactive,inactive,inactive,inactive,inactive,–,inactive,–,inactive,inactive,inactive,5.67
CCCCCCCCCCCCCC(=O)OCC(O)CO (stereo unspecified),inactive,inactive,inactive,inactive,inactive,inactive,inactive,–,inactive,inactive,inactive,inactive,inactive,2.98
CC(=O)O[C@H]1[C@H](O[C@H]2CC[C@]34C[C@]35CC[C@]3(C)[C@@H]([C@@]6(C)CC[C@@H](C(C)(C)O)O6)[C@@H](O)C[C@@]3(C)[C@@H]5C[C@H](O[C@@H]3O[C@H](CO)[C@@H](O)[C@H](O)[C@H]3O)[C@H]4C2(C)C)OC[C@@H](O)[C@@H]1O,inactive,inactive,inactive,inactive,inactive,inactive,inactive,inactive,inactive,–,inactive,inactive,inactive,-3.47
O=C(O[C@@H]1Cc2c(O)cc(O)cc2O[C@@H]1c1ccc(O)c(O)c1)c1cc(O)c(O)c(O)c1,inactive,inactive,inactive,inactive,inactive,–,–,–,inactive,–,inactive,inactive,inactive,–
C=C1C[C@@]23CC[C@H]4[C@@](C)(CCC[C@@]4(C)C(=O)O[C@@H]4O[C@H](CO)[C@@H](O)[C@H](O)[C@H]4O[C@@H]4O[C@H](CO)[C@@H](O)[C@H](O)[C@H]4O)[C@@H]2CC[C@]1(O[C@@H]1O[C@H](CO)[C@@H](O)[C@H](O)[C@H]1O[C@@H]1O[C@H](CO)[C@@H](O)[C@H](O)[C@H]1O)C3,inactive,inactive,inactive,inactive,–,inactive,inactive,inactive,inactive,inactive,inactive,inactive,inactive,4.27
